About 83,000 compounds went through this panel and 20% of them were active in at least one assay; those are over-represented in the sample as a whole.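 Values shown are percent growth following 48 h exposure of cells in 96-well plates to a single concentration of compound; below 10 was considered active.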 A number with no mark means an inactive call. The source made the active and inactive calls.

For this assay, the system named is COLO 205 colon. Put plainly: NCI-60 one-dose screen, 48 h (100 = growth as untreated, 0 = no growth, -100 = all killed). Conditions: 10 µM unless noted. On the procedure: Cells are grown in 96 well plates and exposed to the test compound for 48 hours. Compounds are tested at a single concentration, which is 10^-5 M for most compounds. The reported endpoint is percent growth (GI% or GIPRCNT), where numbers from 0 - 100% represent growth inhibition, and numbers from -100% - 0 represent cell death. For example, a value of 40 represents 60% growth inhibition. A value of 0 means no net growth occurred over the course of the experiment. A value of -40 indicates 40% of cells at the beginning of the experiment died by the end of the experiment. A value of -100 means all cells are dead at the end of the experiment.
NCI-60 Human Tumor Cell Lines Screen was performed using the standard one-dose NCI protocol, which is described in more detail at https://dtp.cancer.gov/discovery_development/nci-60/default.htm.
Compounds with GIPRCNT values below 10 were considered active. Activity score was based on GIPRCNT using the following formula: […]
Score is 0 for GIPRCNT values of 100 or above, 50 for GIPRCNT values of 0, and 100 for GIPRCNT values of -100.
In the case of `CC(C)Sc1ncnc2nc[nH]c12`, the growth is 96.8%.
For `COc1cc(-c2ccc(NC(=O)CC(C)=O)c(OC)c2)ccc1NC(=O)CC(C)=O`, the growth was 115%.
Regarding `O=c1n(CC2CO2)c(=O)n(CC2CO2)n1CC1CO1` (stereo not given), the growth is 70.1%.
Take `C=CCC(OC(C)=O)c1ccc(OC)c(OC)c1` (stereo not given): the growth was 113%.
The same measure for `CC(C)c1ccc(C(=O)OCCCl)cc1`: 110%.
Regarding `COc1cccc2c1Cc1ccccc1-2`, the growth is 109%.
In the case of `ClCC(Cl)C1CCC(Cl)C(Cl)C1` (stereo not given), the growth was 109%.
As for `O=C1C=C[C@H](O)[C@@]2(CO)O[C@@H]12`, the figure is 3.59% (active); as for `NS(=O)(=O)c1cc(=O)[nH]c(=O)[nH]1`, 117%.
The same measure for `N#C/C(=C\c1ccc(C#N)cc1)C(=O)c1ccccc1`: 123%; for `Cc1cc2c(C(C)C)c(O)c(O)c(C=Nc3ccccc3[N+](=O)[O-])c2c(O)c1-c1c(C)cc2c(C(C)C)c(O)c(O)c(C=Nc3ccccc3[N+](=O)[O-])c2c1O`: 94.7%; for `CC(C)(N)CO[C@H]1C[C@H]2CC[C@@]1(C)C2(C)C`: 109%.
On to `Nc1ccc2c(c1)Cc1cc(N)c(N)cc1-2`, for which the growth was 103%.
As to `Oc1ccc2ccccc2c1CN1CCOCC1`, the growth was 106%.
The same measure for `CC(=O)N(CCCCCCN(C(C)=O)C(C)=O)C(C)=O`: 134% [100 µM].
As for `CN(C(=S)S(=O)(=O)C12CC3CC(CC(C3)C1)C2)c1ccccc1`, the figure is 88.5%; as for `Cn1c(=O)c2[nH]c(CCCCC(=O)O)nc2n(C)c1=O`, 103%.
Take `Cc1ccccc1NC(=O)Oc1ccc(Cl)cc1C(=O)c1ccccc1`: the growth is 109%.
As for `O=S(=O)(O)C(C(I)I)S(=O)(=O)O`, the growth is 110%.
As for `NC(=S)N/N=C/c1ccc(OC(=O)COc2ccccc2)cn1`, the growth is 85.9%.
Consider `CCN(C(=O)Nc1ccccc1Cl)c1ccccc1`, for which the growth is 113%.
For the compound `Cc1ccc2nc(-c3ccc(N=Cc4ccccc4O)cc3)sc2c1`, the growth is 140%.
The same measure for `Cc1cc(CC(=O)NCCO)n(CCO)c(=O)c1`: 104%.
The same measure for `Cc1nc(C)c(C(=O)O)cc1C(=O)O`: 131%; for `CCCC(=O)CC(=O)c1ccccc1`: 113%.
Consider `CC(=O)NCNC(C)=O`, for which the growth was 118%.
In the case of `N=C(N)c1nn(C2OC(CO)C(O)C2O)c2nc[nH]c(=O)c12` (stereo not given), the growth is -11.5% (active).
Consider `N#Cc1ccc2nc[nH]c2c1`, for which the growth was 112%.
On to `CCC1CCC(C)NC1` (stereo not given), for which the growth is 103%.
Regarding `CC(=O)Nc1ccc(C(=O)c2ccc(S(=O)(=O)Nc3ccccc3)cc2)cc1`, the growth was 92.4%.
The same measure for `C=COC(=O)C(C)(C)C`: 104%.
As to `CCOC(=O)c1c(C)[nH]c(C)c1C=O`, the growth is 110%.
On to `OCC1OC(n2ccc3c2ncn2ncnc32)C(O)C1O` (stereo not given), for which the growth is 35%.
In the case of `O=C1NCC2CCCC1C2` (stereo not given), the growth is 119%.
With `CCNc1ncnc2[nH]ncc12`, the growth is 114%.
Regarding `CC(=O)N=c1ccc2nc3c(cc(N)c4ccccc43)oc-2c1`, the growth was -84.6% (active).
With `COc1ccc(C)cc1NC(=O)SC(C)C`, the growth was 132% [100 µM].
As to `CCCCCCCCCCCCCC/C=C\C(CC(=O)O)C(=O)O` (stereo not given), the growth was 97.7%.
With `O=C(NCc1ccco1)Nc1cccc2c(NC(=O)NCc3ccco3)cccc12`, the growth was 71.4% [100 µM].
Regarding `CC1CC(C)S(=O)(=O)C1` (stereo not given), the growth was 108%.

The values above are taken from PubChem BioAssay (NCI).
